# Measurements: PubChem BioAssay AID1159580 (chemical genetic matrix, 2015)
# “And” between values parts separate entries of the source, which are not always exact repeats. Equal values may be shown once. Hit rate of the full screen: of about 5,500 compounds, about 2,000 (36%) were called active. Another 18% or so got no clear call; they are omitted. Cut-off read from the data, not from the text of the source: active = normalized growth mostly below about 0.91 (no sharp cut-off); inconclusive = no clear call, values can overlap the other calls; inactive = mostly above about 0.92. Some of the results follow.
# Test: chemical genetic growth profiling, strain panel (AID 1159580);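 note: tested at 20 µM; growth read once vehicle control cultures reached saturation at 30 °C; 1 = growth at the plate median or of vehicle wells; lower values mean less growth of the strain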
# Conditions: S. cerevisiae deletion strains, growth OD
compound,measurement,setting,value
O=C(O)c1cc2ccccc2c(Cc2c(O)c(C(=O)O)cc3ccccc23)c1O,normalized growth,"locus YAL021C, strain ccr4, stronger effect = lower value",0.967 (inactive)
same,normalized growth,"locus YAL026C, strain drs2, stronger effect = lower value",1.01 (inactive)
same,normalized growth,"locus YAL030W, strain snc1, stronger effect = lower value",0.994 (inactive)
same,normalized growth,"locus YBL061C, strain skt5, stronger effect = lower value",0.99 (inactive)
same,normalized growth,"locus YBR009C, strain hhf1, stronger effect = lower value",0.988 (inactive)
same,normalized growth,"locus YBR021W, strain FUR4, stronger effect = lower value",1.02 (inactive)
same,normalized growth,"locus YBR023C, strain chs3, stronger effect = lower value",0.996 (inactive)
same,normalized growth,"locus YBR171W, strain sec66, stronger effect = lower value",1 (inactive)
same,normalized growth,"locus YBR229C, strain ROT2, stronger effect = lower value",1.01 (inactive)
same,normalized growth,"locus YBR231C, strain swc5, stronger effect = lower value",0.977 (inactive)
same,normalized growth,"locus YBR279W, strain paf1, stronger effect = lower value",0.99 (inactive)
same,normalized growth,"locus YCL011C, strain gbp2, stronger effect = lower value",1 (inactive)
same,normalized growth,"locus YCL016C, strain dcc1, stronger effect = lower value",0.989 (inactive)
same,normalized growth,"locus YCL029C, strain bik1, stronger effect = lower value",1.01 (inactive)
same,normalized growth,"locus YCL061C, strain MRC1, stronger effect = lower value",1 (inactive)
same,normalized growth,"locus YCL069W, strain vba3, stronger effect = lower value",1 (inactive)
same,normalized growth,"locus YCR088W, strain abp1, stronger effect = lower value",1.01 (inactive)
same,normalized growth,"locus YDL005C, strain med2, stronger effect = lower value",1 (inactive)
same,normalized growth,"locus YDL035C, strain GPR1, stronger effect = lower value",1.01 (inactive)
same,normalized growth,"locus YDL040C, strain nat1, stronger effect = lower value",0.995 (inactive)
same,normalized growth,"locus YDL074C, strain BRE1, stronger effect = lower value",0.94 (inactive)
same,normalized growth,"locus YDL101C, strain DUN1, stronger effect = lower value",1 (inactive)
same,normalized growth,"locus YDL134C, strain PPH21, stronger effect = lower value",0.997 (inactive)
same,normalized growth,"locus YDL185W, strain tfp1, stronger effect = lower value",1.01 (inactive)
same,normalized growth,"locus YDL192W, strain arf1, stronger effect = lower value",1 (inactive)
same,normalized growth,"locus YDR001C, strain nth1, stronger effect = lower value",1.01 (inactive)
same,normalized growth,"locus YDR069C, strain doa4, stronger effect = lower value",0.989 (inactive)
same,normalized growth,"locus YDR101C, strain arx1, stronger effect = lower value",1.01 (inactive)
same,normalized growth,"locus YDR137W, strain rgp1, stronger effect = lower value",1.04 (inactive)
same,normalized growth,"locus YDR159W, strain sac3, stronger effect = lower value",0.97 (inactive)
same,normalized growth,"locus YDR162C, strain NBP2, stronger effect = lower value",0.985 (inactive)
same,normalized growth,"locus YDR195W, strain ref2",0.977 (inactive)
same,normalized growth,"locus YDR297W, strain sur2, stronger effect = lower value",0.995 (inactive)
same,normalized growth,"locus YDR318W, strain mcm21, stronger effect = lower value",0.988 (inactive)
same,normalized growth,"locus YDR334W, strain swr1, stronger effect = lower value",0.996 (inactive)
same,normalized growth,"locus YDR335W, strain msn5, stronger effect = lower value",1.01 (inactive)
same,normalized growth,"locus YDR388W, stronger effect = lower value",0.996 (inactive)
same,normalized growth,"locus YDR392W, strain spt3, stronger effect = lower value",0.911 (inactive)
same,normalized growth,"locus YDR502C, strain sam2, stronger effect = lower value",1 (inactive)
same,normalized growth,"locus YEL003W, strain gim4, stronger effect = lower value",1.02 (inactive)
same,normalized growth,"locus YEL037C, strain rad23, stronger effect = lower value",0.999 (inactive)
same,normalized growth,"locus YEL061C, strain CIN8 (second series), stronger effect = lower value",1 (inactive)
same,normalized growth,"locus YEL061C, strain CIN8, stronger effect = lower value",1.03 (inactive)
same,normalized growth,"locus YER015W, strain faa2, stronger effect = lower value",0.988 (inactive)
same,normalized growth,"locus YER016W, strain bim1, stronger effect = lower value",1 (inactive)
same,normalized growth,"locus YER110C, stronger effect = lower value",0.989 (inactive)
same,normalized growth,"locus YER111C, strain swi4, stronger effect = lower value",1.01 (inactive)
same,normalized growth,"locus YER155C, strain BEM2 (second series), stronger effect = lower value",0.962 (inactive)
same,normalized growth,"locus YER155C, strain BEM2, stronger effect = lower value",0.992 (inactive)
same,normalized growth,"locus YER167W, strain BCK2, stronger effect = lower value",1 (inactive)
same,normalized growth,"locus YFR010W, strain ubp6, stronger effect = lower value",1.01 (inactive)
same,normalized growth,"locus YGL078C, strain dbp3, stronger effect = lower value",1.01 (inactive)
same,normalized growth,"locus YGL086W, strain mad1, stronger effect = lower value",1 (inactive)
same,normalized growth,"locus YGL167C, strain pmr1, stronger effect = lower value",0.994 (inactive)
same,normalized growth,"locus YGL173C, strain kem1, stronger effect = lower value",0.997 (inactive)
same,normalized growth,"locus YGL227W, strain vid30, stronger effect = lower value",1 (inactive)
same,normalized growth,"locus YGL240W, strain doc1, stronger effect = lower value",0.96 (inactive)
same,normalized growth,"locus YGL248W, strain PDE1, stronger effect = lower value",0.998 (inactive)
same,normalized growth,"locus YGL253W, strain hxk2, stronger effect = lower value",1.01 (inactive)
same,normalized growth,"locus YGR078C, strain PAC10, stronger effect = lower value",0.996 (inactive)
same,normalized growth,"locus YGR135W, strain pre9, stronger effect = lower value",0.99 (inactive)
same,normalized growth,"locus YGR252W, strain gcn5, stronger effect = lower value",0.978 (inactive)
same,normalized growth,"locus YHR013C, strain ard1, stronger effect = lower value",0.966 (inactive)
same,normalized growth,"locus YHR027C, strain rpn1, stronger effect = lower value",1 (inactive)
same,normalized growth,"locus YHR030C, strain SLT2, stronger effect = lower value",1.01 (inactive) and 0.859 (inactive)
same,normalized growth,"locus YHR079C, strain IRE1 (second series), stronger effect = lower value",0.992 (inactive)
same,normalized growth,"locus YHR079C, strain IRE1, stronger effect = lower value",0.844 (active)
same,normalized growth,"locus YHR094C, strain hxt1, stronger effect = lower value",0.999 (inactive)
same,normalized growth,"locus YHR129C, strain ARP1, stronger effect = lower value",0.995 (inactive)
same,normalized growth,"locus YHR142W, strain chs7, stronger effect = lower value",1.02 (inactive)
same,normalized growth,"locus YHR200W, strain rpn10, stronger effect = lower value",0.991 (inactive)
same,normalized growth,"locus YIL066C, strain RNR3, stronger effect = lower value",0.986 (inactive)
same,normalized growth,"locus YIL073C, strain SPO22, stronger effect = lower value",1.02 (inactive)
same,normalized growth,"locus YIL125W, strain kgd1, stronger effect = lower value",0.994 (inactive)
same,normalized growth,"locus YIR030C, strain dcg1, stronger effect = lower value",1 (inactive)
same,normalized growth,"locus YJL092W, strain hpr5, stronger effect = lower value",1.01 (inactive)
same,normalized growth,"locus YJL095W, strain BCK1 (second series), stronger effect = lower value",0.992 (inactive)
same,normalized growth,"locus YJL095W, strain BCK1, stronger effect = lower value",0.99 (inactive) and 0.866 (active)
same,normalized growth,"locus YJL115W, strain asf1, stronger effect = lower value",1 (inactive)
same,normalized growth,"locus YJL129C, strain trk1, stronger effect = lower value",0.976 (inactive)
same,normalized growth,"locus YJL134W, strain LCB3, stronger effect = lower value",0.99 (inactive)
same,normalized growth,"locus YJL154C, strain vps35, stronger effect = lower value",1 (inactive)
same,normalized growth,"locus YJL164C, strain tpk1, stronger effect = lower value",0.99 (inactive)
same,normalized growth,"locus YJL166W, strain qcr8, stronger effect = lower value",0.992 (inactive)
same,normalized growth,"locus YJL168C, strain set2, stronger effect = lower value",0.977 (inactive)
same,normalized growth,"locus YJL187C, strain SWE1 (second series), stronger effect = lower value",1 (inactive)
same,normalized growth,"locus YJL187C, strain SWE1, stronger effect = lower value",1.02 (inactive)
